The sample as a whole holds a higher share of hits than the screen did.
HT1080NT lethal – kills 2HG-producing HT-1080-NT fibrosarcoma cells. actives 1.6% (n = 360,000). AID 686970. HT-1080-NT fibrosarcoma viability, CellTiter-Glo ATP luminescence, 48 h. Potency, µM (doses to about 46.1 µM), hits mostly cytotoxic;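 further: NT is the 2HG producing partner of a matched IDH1 knockdown line; nearly all actives have a fitted effect of over 55% in size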
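Viability of the 2HG-overproducing fibrosarcoma line after 48 hours of compound exposure at 37 degrees C was determined by luminescence with CellTiter-Glo, and concentration-effect curves were then fitted and categorized.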
HT1080 IDH1KD tx – toxicity to HT-1080 IDH1 knockdown cells (counter line). Potency, µM (titrated, usually from 46.1 µM), usual class: cytotoxic. actives 2% (n = 360,000). HT-1080 IDH1 knockdown viability, ATP luminescence, 48 h
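Luminescent ATP read-out (CellTiter-Glo, 10 min at room temperature) after 48 h compound exposure at 37 °C gave viability of IDH1-knockdown HT-1080 cells. Activity was normalised to DMSO and cell-free wells, then fitted as concentration-response curves.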
DT40 TDP1 no CPT – qHTS for Inhibitors of human tyrosyl-DNA phosphodiesterase 1 (TDP1): qHTS in cells in absence of CPT. DT40 Tdp1-/- hTDP1 cells, no CPT, ATP luminescence, 48 h. Potency, µM (series often up to 46.2 µM), usual class: inhibitors. actives 15% (n = 420,000). AID 686978, 2013; further: nearly all actives have a fitted effect of over 55% in size
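Chicken DT40 Tdp1-/- cells stably complemented with human TDP1 were seeded at 400 cells/well with DMSO in place of 20 nM camptothecin. After compound pinning, cells grew at least 48 hr at 37 °C; viability read by CellTiter-Glo luminescence.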
12-LOX inh – ALOX12 (human) lipoxygenase inhibition; purified 12hLO, xylenol orange hydroperoxide absorbance; Potency, µM (doses to about 108 µM), most hits filed as inhibitors; actives 1.1% (n = 580,000); AID 1671190
Target sequence (P18054 whole entry, looked up): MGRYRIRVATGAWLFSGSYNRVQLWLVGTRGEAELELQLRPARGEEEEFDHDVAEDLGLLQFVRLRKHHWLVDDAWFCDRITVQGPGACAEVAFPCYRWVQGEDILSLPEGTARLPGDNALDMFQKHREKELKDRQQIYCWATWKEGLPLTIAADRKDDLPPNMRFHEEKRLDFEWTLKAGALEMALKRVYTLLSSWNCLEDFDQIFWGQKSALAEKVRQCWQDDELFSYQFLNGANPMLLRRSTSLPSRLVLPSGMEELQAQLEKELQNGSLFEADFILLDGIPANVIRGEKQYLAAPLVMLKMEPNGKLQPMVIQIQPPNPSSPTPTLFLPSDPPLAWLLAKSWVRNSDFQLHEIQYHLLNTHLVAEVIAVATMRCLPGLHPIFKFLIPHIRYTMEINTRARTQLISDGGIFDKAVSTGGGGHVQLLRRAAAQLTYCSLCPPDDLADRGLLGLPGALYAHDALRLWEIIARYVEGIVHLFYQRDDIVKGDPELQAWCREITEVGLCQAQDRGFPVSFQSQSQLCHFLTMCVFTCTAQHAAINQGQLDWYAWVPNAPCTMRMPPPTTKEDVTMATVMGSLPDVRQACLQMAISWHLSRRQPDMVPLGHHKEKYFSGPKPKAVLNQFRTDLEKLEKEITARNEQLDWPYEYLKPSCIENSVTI
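Hydroperoxide product was detected by ferrous iron/xylenol orange as the 573 to 405 nm absorbance ratio. Arachidonic acid at 40 uM (final) was turned over for 30 min at room temperature by 150 nM human 12hLO, pH 7.0 Hepes buffer, after 15 min compound preincubation.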
IL1B secr inh – inflammasome signaling inhibition, IL-1 beta readout; THP-1 LPS/ATP IL-1B secretion, AlphaLISA, 16 h; hits give low values; activity change, % at 57.5 µM; actives 4.7% (n = 360,000); in the data active means activity change below about -50%; inconclusive means mostly about -30% to -49%
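THP-1 cells pretreated 1 hr with compounds (up to 57.5 uM final), then stimulated with LPS (250 ng/mL final) plus ATP (1.25 mM final); secreted IL-1B measured by AlphaLISA after 16 hr, decreased signal indicating inhibition.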
DT40 TDP1 CPT – DT40-hTDP1 cell growth loss with CPT | Potency, µM (series often up to 46.2 µM), hits mostly inhibitors | chicken DT40 Tdp1-/-;hTDP1 cells + 20 nM CPT, ATP luminescence, 48 h | actives 12% (n = 420,000); further: nearly all actives have a fitted effect of over 55% in size
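Chicken DT40 Tdp1-/- cells stably complemented with human TDP1 were seeded at 400 cells/well in medium containing 20 nM camptothecin, exposed to pin-transferred compounds, and grown at 37 °C for at least 48 hr. Viability was read as ATP luminescence.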
Of the large screens only hits and unclear results are named; the others gave an inactive call. Unless noted, the call rests on the fitted dose curve; in most records, active means well fitted curve in the direction sought with a large enough effect; inconclusive means small, poorly fitted or top-dose-only effect, or another doubt; inactive means no such curve, though single readings can be large; an effect the other way counts as inactive or inconclusive.

Cc1cnc2c(S(=O)(=O)N3CCN(C)CC3)cccc2c1	none (no result: HT1080NT lethal, HT1080 IDH1KD tx, DT40 TDP1 no CPT, IL1B secr inh, DT40 TDP1 CPT)
COc1ccc(NC(=O)c2cc(S(=O)(=O)NCC3COc4ccccc4O3)ccc2F)cc1 (stereo unspecified)	DT40 TDP1 no CPT inconclusive, IL1B secr inh inconclusive, DT40 TDP1 CPT inconclusive
O=C(Nc1ccccc1F)c1cccc2c(Cl)cccc12	none (no result: HT1080NT lethal, HT1080 IDH1KD tx, DT40 TDP1 no CPT, IL1B secr inh, DT40 TDP1 CPT)
O=C(N/N=C/c1ccc2c(c1)OCO2)c1cccc2ccccc12	HT1080NT lethal inconclusive, HT1080 IDH1KD tx inconclusive, DT40 TDP1 no CPT 3.3µM, DT40 TDP1 CPT 2.1µM
O=C(NCc1ccncc1)C1CCN(S(=O)(=O)c2ccccc2)CC1	none
O=C(Nc1ccc(Cl)c(C(F)(F)F)c1)c1ccc(Cl)c(Cl)c1	none (no result: HT1080NT lethal, HT1080 IDH1KD tx, DT40 TDP1 no CPT, IL1B secr inh, DT40 TDP1 CPT)
CCCCN(C)C(=O)c1cn(-c2cccc(OC)c2)c(=O)c2ccccc12	none
Cc1cc(=S)n2cn[nH]c2n1	12-LOX inh 0.447µM (no result: HT1080NT lethal, HT1080 IDH1KD tx, DT40 TDP1 no CPT, IL1B secr inh, DT40 TDP1 CPT)
COc1ccc(C)cc1NC(=O)Nc1cccc(OCc2cc(=O)n3ccc(C)cc3n2)c1	DT40 TDP1 no CPT 9.2µM, DT40 TDP1 CPT 9.2µM (no result: HT1080NT lethal, HT1080 IDH1KD tx, IL1B secr inh)
CCCCCC(=O)N1C[C@H](O)[C@@H](n2cc(-c3ccc(F)cc3)nn2)C[C@@H]1c1ccc(Cl)cc1	HT1080NT lethal inconclusive, HT1080 IDH1KD tx inconclusive, DT40 TDP1 no CPT 18.4µM, IL1B secr inh inconclusive, DT40 TDP1 CPT 18.4µM
COc1ccccc1CNc1nc(NCc2ccc(C)cc2C)c2sccc2n1	HT1080NT lethal inconclusive, HT1080 IDH1KD tx inconclusive, DT40 TDP1 no CPT 9.2µM, IL1B secr inh -80, DT40 TDP1 CPT 4.6µM (no result: 12-LOX inh)
Cc1cc(C2=NNC(=NC3CC3)SC2)c(C)n1-c1c(C)n(C)n(-c2ccccc2)c1=O	none
Cc1ccc(-n2ncc3c(Nc4ccc5c(c4)OCCO5)ncnc32)cc1C	DT40 TDP1 no CPT 18µM, DT40 TDP1 CPT 21µM (no result: HT1080NT lethal, HT1080 IDH1KD tx, IL1B secr inh)
CCc1nnc(N/N=C/c2c(F)cccc2Cl)n1N	HT1080NT lethal inconclusive, HT1080 IDH1KD tx inconclusive, DT40 TDP1 CPT inconclusive
CCn1c2c(c(=N)c3c1CCC3)CCC2	none
O=C(CCN1CCN(Cc2ccccc2)CC1)Nc1ccc(OCc2ccccc2)cc1	DT40 TDP1 no CPT 15µM, DT40 TDP1 CPT inconclusive
COc1cccc(-c2nc(SCc3cc(=O)c4ccc(C)c(C)c4[nH]3)n[nH]2)c1	DT40 TDP1 no CPT 8.2µM, DT40 TDP1 CPT inconclusive (no result: HT1080NT lethal, HT1080 IDH1KD tx, IL1B secr inh)
O=C(c1cn(CCC2CCCCN2)nn1)N1CCc2nc[nH]c(=O)c2CC1 (stereo unspecified)	none (no result: HT1080NT lethal, HT1080 IDH1KD tx, DT40 TDP1 no CPT, IL1B secr inh, DT40 TDP1 CPT)
CC(Oc1cc2oc(=O)c3c(c2cc1Cl)CCCC3)C(=O)NCCN1CCOCC1 (stereo unspecified)	DT40 TDP1 no CPT 13µM, DT40 TDP1 CPT inconclusive
CC(C(=O)N1CCc2ccccc21)N1CCc2ccccc2C1 (stereo unspecified)	DT40 TDP1 no CPT inconclusive, DT40 TDP1 CPT inconclusive
CC(Cn1cccn1)NC(=O)N1CCN(Cc2cccs2)CC1 (stereo unspecified)	none (no result: HT1080NT lethal, HT1080 IDH1KD tx, DT40 TDP1 no CPT, IL1B secr inh, DT40 TDP1 CPT)
Cc1c(Cl)cccc1N=Cc1ccc(C=Nc2cccc(Cl)c2C)cc1	none (no result: HT1080NT lethal, HT1080 IDH1KD tx, DT40 TDP1 no CPT, IL1B secr inh, DT40 TDP1 CPT)
CC(C)C[C@@H](CN1CCC[C@H]1CN1C(=O)C(=O)NC[C@@H]1Cc1ccccc1)N1C[C@H](Cc2ccccc2)N(CC2CCCCCC2)C(=O)C1=O	HT1080 IDH1KD tx inconclusive, DT40 TDP1 no CPT inconclusive, IL1B secr inh -80, DT40 TDP1 CPT 18µM
CCCCn1nc(C(=O)NCc2ccc(Cl)cc2)c2ccccc2c1=O	none (no result: HT1080NT lethal, HT1080 IDH1KD tx, DT40 TDP1 no CPT, IL1B secr inh, DT40 TDP1 CPT)
CCOC(=O)c1ccc(NC(=O)Nc2cccc(OCc3cc(=O)n4ccc(C)cc4n3)c2)cc1	DT40 TDP1 no CPT inconclusive (no result: HT1080NT lethal, HT1080 IDH1KD tx, IL1B secr inh)
COc1cc(/C=N/Nc2ccccn2)ccc1OCC(C)C	DT40 TDP1 no CPT 10µM, DT40 TDP1 CPT inconclusive
O=C(CSc1nnc(COc2cccc3cccnc23)o1)c1ccc(F)cc1	HT1080NT lethal 10µM, HT1080 IDH1KD tx 5.01µM, DT40 TDP1 no CPT 4.11µM, DT40 TDP1 CPT 4.11µM
CC(C)CCn1c(N2CCCC2)nc2c1c(=O)n(C)c(=O)n2C	DT40 TDP1 no CPT 21µM, DT40 TDP1 CPT inconclusive
COc1ccc(C(=O)N2CCC(C(NC(=O)c3ccccc3Cl)C(=O)N3CCCCC3)CC2)cc1 (stereo unspecified)	none (no result: HT1080NT lethal, HT1080 IDH1KD tx, DT40 TDP1 no CPT, IL1B secr inh, DT40 TDP1 CPT)
c1ccc(-c2nnc3n2CCN(CC2CC2)C3)cc1	none (no result: HT1080NT lethal, HT1080 IDH1KD tx, DT40 TDP1 no CPT, IL1B secr inh, DT40 TDP1 CPT)
COCc1nn2c(N)c(-c3ccccc3)cnc2c1-c1ccccc1	none
COCCCN=C1NN=C(c2cc(C)n(Cc3ccccc3Cl)c2C)CS1	HT1080NT lethal 4.6µM, HT1080 IDH1KD tx 7.3µM, DT40 TDP1 no CPT 2.3µM, 12-LOX inh inconclusive, IL1B secr inh inconclusive, DT40 TDP1 CPT inconclusive
O=C1NC(=S)NC1=Cc1ccc(Cl)cc1Cl	none
O=C(c1cccc(OC2CCN(Cc3cc(F)cc(F)c3)CC2)c1)N1CCCC1	DT40 TDP1 no CPT inconclusive, DT40 TDP1 CPT inconclusive
COc1cc(/C=N/NC(=O)c2ccoc2C)cc(OC)c1OC	DT40 TDP1 no CPT 13µM, DT40 TDP1 CPT inconclusive
O=c1cc(-c2ccccc2)[nH]n1-c1ccccc1	HT1080NT lethal inconclusive, HT1080 IDH1KD tx inconclusive, DT40 TDP1 no CPT inconclusive, DT40 TDP1 CPT inconclusive
